Experimental data taken from PubChem BioAssay AID525 (The Scripps Research Institute Molecular Screening Center, 2006).
Hit rate of the full screen: of about 65,000 compounds, about 360 (0.55%) were called active.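 How the source made its calls: active means inhibition above the mean inhibition of all tested compounds plus 3 SD (cut at about 48% in these data); inactive means the rest.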 This excerpt belongs to a sample that is enriched for actives.

biological target: Steroidogenic factor 1 (Homo sapiens) (UniProt Q13285); experiment: suppressors of SF-1 driven luciferase transcription – cell-based, CHO-K1, Gal4-SF-1 LBD, luciferase luminescence, primary screen (AID 525); details: CHO-K1 Gal4-SF-1 LBD luciferase reporter; at 10 µM; active compounds read high;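 further: 0% = SF-1 transfected cells with DMSO and 100% = mock-transfected cells lacking SF-1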
Sequence (Q13285 whole entry, looked up, the tested form may be a part): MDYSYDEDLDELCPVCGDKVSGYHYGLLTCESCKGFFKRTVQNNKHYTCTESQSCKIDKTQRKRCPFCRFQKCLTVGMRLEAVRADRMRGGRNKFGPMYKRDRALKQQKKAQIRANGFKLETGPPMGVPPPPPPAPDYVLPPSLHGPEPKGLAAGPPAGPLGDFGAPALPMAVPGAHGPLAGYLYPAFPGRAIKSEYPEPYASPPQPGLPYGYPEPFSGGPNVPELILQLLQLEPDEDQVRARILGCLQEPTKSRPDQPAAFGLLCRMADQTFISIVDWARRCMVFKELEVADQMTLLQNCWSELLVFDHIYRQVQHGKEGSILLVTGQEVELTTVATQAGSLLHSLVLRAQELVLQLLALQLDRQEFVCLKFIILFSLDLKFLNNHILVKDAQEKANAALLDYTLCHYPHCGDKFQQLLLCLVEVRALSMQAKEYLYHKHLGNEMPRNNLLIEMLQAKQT

Q: With `O=C(CSc1nnc(-c2c[nH]c3ccccc23)n1-c1ccc(F)cc1)NCc1ccco1` as the compound, how does the inhibition read?
A: -15.6% (inactive)

Q: Which inhibition does the source give for `Nc1ccc(-c2nnc(-c3ccc(-c4ccccc4)cc3)o2)cc1` here?
A: -55.2% (inactive)

Q: Which inhibition does the source give for `COc1ccccc1Nc1ncnc2c1oc1ccccc12` here?
A: -91.8% (inactive)

Q: Which inhibition does the source give for `COc1ccc(OCc2ccc(-c3nc4ccccc4c(=O)n3N)o2)cc1` here?
A: -59% (inactive)

Q: Which inhibition does the source give for `CCC(=O)Oc1cccc(C(=O)Nc2ccc(-c3nnc(-c4ccco4)o3)cc2)c1` here?
A: -79.8% (inactive)

Q: Which inhibition does the source give for `COc1ccccc1-c1cc(C(=O)N2CCCCC2)no1` here?
A: -82.1% (inactive)

Q: With `COc1ccc(-c2noc(-c3cccc(OC)c3OC)n2)cc1OC` as the compound, how does the inhibition read?
A: -100% (inactive)

Q: Which inhibition does the source give for `O=C(Nn1cnc2ccccc2c1=O)c1ccc(F)cc1Cl` here?
A: -64.7% (inactive)

Q: With `CC1CSc2nnc(CCc3ccccc3)n21` (centres undefined) as the compound, how does the inhibition read?
A: 3.6% (inactive)

Q: For `Cn1c(=O)c2c(nc(SCCNS(=O)(=O)c3ccccc3)n2C)n(C)c1=O`, which inhibition is on record?
A: 13.3% (inactive)

Q: Which inhibition does the source give for `COc1ccc(CC(=O)Nc2ccc(-c3nnc(-c4ccccc4)o3)cc2)cc1` here?
A: 59.5% (active)

Q: For `CCCCCCOC(=O)NCC(O)c1ccccc1` (centres undefined), which inhibition is on record?
A: -52.5% (inactive)

Q: `CCOC(=O)[C@H]1CCC[C@@H](NS(=O)(=O)c2ccc(NC(C)=O)cc2)C1` was tested. Which inhibition did it give?
A: -18.3% (inactive)

Q: With `c1cc(-n2cnnn2)ccc1NC1=NCCC1` as the compound, how does the inhibition read?
A: 9.1% (inactive)

Q: For `Cn1nnc2cc(C(=O)NCCC3=CCCCC3)ccc21`, which inhibition is on record?
A: -49.9% (inactive)

Q: `O=C(Nc1ccc(-c2nnc(-c3ccccc3)o2)cc1)C1CCCO1` (centres undefined) was tested. Which inhibition did it give?
A: -65.9% (inactive)

Q: For `COc1ccc(-n2ncc3c(N4CCc5ccccc54)ncnc32)cc1`, which inhibition is on record?
A: -59.8% (inactive)

Q: With `CCn1c(CSc2nncn2-c2ccc(OC)cc2)nc2cc(S(=O)(=O)N(C)C)ccc21` as the compound, how does the inhibition read?
A: -10.1% (inactive)

Q: `N/C(=N\c1nc2ccccc2o1)NC(=O)C(Cc1ccccc1)N1C(=O)c2ccccc2C1=O` (centres undefined) was tested. Which inhibition did it give?
A: 0.7% (inactive)

Q: `CCOc1cc(S(=O)(=O)NC2CC(C)(C)NC(C)(C)C2)ccc1F` was tested. Which inhibition did it give?
A: -4.6% (inactive)

Q: For `O=S(=O)(Nc1ccc2nc(-c3ccco3)[nH]c2c1)c1ccccc1`, which inhibition is on record?
A: -53.5% (inactive)

Q: `COC(=O)c1sc(NC(=O)c2ccc(OC)cc2OC)nc1C` was tested. Which inhibition did it give?
A: 57.8% (active)

Q: For `CN(c1ccc(C(=O)NCCC2=CCCCC2)cc1)S(C)(=O)=O`, which inhibition is on record?
A: -55.4% (inactive)

Q: How did the inhibition turn out when `COc1ccc(N2CCN(C(=O)CSc3ncnc4c3cnn4-c3ccc(OC)cc3)CC2)cc1` was run?
A: -9% (inactive)

Q: Which inhibition does the source give for `COc1ccc(OC)c(CNC(=O)C2CCCN(c3nc4ccccc4o3)C2)c1` (centres undefined) here?
A: 9.1% (inactive)

Q: `COCc1[nH]nc2c1C(C1C=CCCC1)C(C#N)=C(N)O2` (centres undefined) was tested. Which inhibition did it give?
A: -8% (inactive)

Q: Which inhibition does the source give for `CCCC(CCC(=O)OC)(C(=O)OCC)c1csc(N)n1` (centres undefined) here?
A: -13.3% (inactive)

Q: With `O=C(Cn1cnc2c(cnn2-c2ccccc2)c1=O)NCc1ccccc1` as the compound, how does the inhibition read?
A: -70.3% (inactive)

Q: How did the inhibition turn out when `CC(=O)c1cc(C#N)c(SCC(=O)C(C)(C)C)nc1C` was run?
A: -57.1% (inactive)

Q: With `Cc1ccc(-c2nnc(SC(C)C#N)n2N)cc1` (centres undefined) as the compound, how does the inhibition read?
A: -9.5% (inactive)

Q: For `CCCNC(=O)C1CC(=O)N(c2ccc(OCC(=O)Nc3cccc(C)c3C)cc2)C1` (centres undefined), which inhibition is on record?
A: -1% (inactive)

Q: Which inhibition does the source give for `COc1ccc(CCNC(=O)CN2CCC(n3nnc4cc(F)ccc43)CC2)cc1OC` here?
A: -4.4% (inactive)

Q: Which inhibition does the source give for `CCOC(=O)c1sc(N(Cc2ccccc2)C(=O)CN2C(=O)CN(C)C2=O)nc1C` here?
A: 3.4% (inactive)

Q: For `CCOC(=O)c1c(C(C#N)C#N)cc(C)nc1C`, which inhibition is on record?
A: -2.3% (inactive)

Q: How did the inhibition turn out when `COc1ccc2c(c1)CCc1c(C(=O)N3CCCC3)noc1-2` was run?
A: -55.3% (inactive)

Q: `COc1cc2cc(CN(CCN3CCCC3)C(=O)Nc3ccccc3Cl)c(=O)[nH]c2cc1OC` was tested. Which inhibition did it give?
A: 8.5% (inactive)

Q: How did the inhibition turn out when `O=C(c1cnn2ccccc12)N1CCc2ccccc21` was run?
A: -111% (inactive)

Q: Which inhibition does the source give for `CCNC(=O)CCc1nc(-c2ccc(C(C)(C)C)cc2)no1` here?
A: 86.4% (active)

Q: Which inhibition does the source give for `O=C(Nc1ccccc1F)c1cc(S(=O)(=O)N2CCCCC2)cs1` here?
A: 4.9% (inactive)

Q: Which inhibition does the source give for `CCOc1cccc(C(=O)Nc2cccnc2)c1` here?
A: -6.7% (inactive)

Q: For `O=C(COc1ncnc2ccccc12)NC(=O)NCc1ccccc1`, which inhibition is on record?
A: 2.4% (inactive)

Q: `O=C(c1cccc(C(=O)N2CCc3ccccc32)n1)N1CCc2ccccc21` was tested. Which inhibition did it give?
A: 0.9% (inactive)

Q: Which inhibition does the source give for `COC(=O)c1sc(NC(=O)c2csc3c2CCCC3)nc1C` here?
A: -50.9% (inactive)

Q: With `O=C(Oc1ccc(-c2nc(-c3ccccn3)no2)cc1)c1ccccc1` as the compound, how does the inhibition read?
A: 49.6% (active)

Q: How did the inhibition turn out when `CCOC(=O)C1=C(C)N=c2s/c(=C\C(=O)OC)c(=O)n2C1c1ccc(OC)cc1` (centres undefined) was run?
A: -6.9% (inactive)

Q: For `CC1CCCN(Cc2nc3c(c(=O)n(C)c(=O)n3C)n2CC(=O)c2ccccc2)C1` (centres undefined), which inhibition is on record?
A: -26.7% (inactive)

Q: `Cc1cc(NC(=O)CCC(=O)N(c2ccccc2)C(C(=O)NC2CCCC2)c2ccncc2)no1` (centres undefined) was tested. Which inhibition did it give?
A: -9.4% (inactive)

Q: For `CCCC(=O)C1=C(N(C)c2ccccc2)CC(C)(C)C(C(=O)OC)C1=O` (centres undefined), which inhibition is on record?
A: -2.3% (inactive)

Q: With `COc1ccc(N2CC(C)Cn3c2nc2c3c(=O)n(Cc3ccccc3F)c(=O)n2C)c(OC)c1` (centres undefined) as the compound, how does the inhibition read?
A: -2.3% (inactive)
